Assay results taken from PubChem BioAssay (NCI).
Compounds without any hit were thinned out: in the full panel of roughly 83,000, 20% have a hit.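 Testing used 96-well plates and a 48-hour single-concentration exposure. Example: -40 means 40% of the starting cells died.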 A number with no mark means an inactive call. Calls of active or inactive are those of the source. The calls were made as follows: active = growth percent below 10; inactive = the rest.

System: OVCAR-8 ovarian
Experiment: NCI-60 one-dose screen, 48 h (100 = growth as untreated, 0 = no growth, -100 = all killed)
Settings: 10 µM

Q: Which growth does the source give for `O=C(O)c1ccc(-n2cc(CNc3ccc(Cl)cc3)c(-c3ccccc3)n2)cc1` here?
A: The growth was 98.9%.

Q: With `Cc1ccc(C(=O)C2C(=O)C3CCC2C3)cc1` (stereo not given) as the compound, how does the growth read?
A: The growth was 100%.

Q: For `COc1cc2c(Nc3ccc(S(N)(=O)=O)cc3)ncnc2c(OC)c1OC`, which growth is on record?
A: The growth was 106%.

Q: With `CN1CCN(CC(=O)Nc2cccc(-n3cc(-c4ccncc4)c(-c4ccc(Cl)c(O)c4)n3)c2)CC1` as the compound, how does the growth read?
A: The growth was 57.2%.

Q: Which growth does the source give for `O=[N+]([O-])c1cccc(/C=N/NC(=S)NC23CC4CC(CC(C4)C2)C3)c1` here?
A: The growth was 40.6%.

Q: `CN1CCN(c2cc3c(cc2F)c(=O)c(C(=O)O)cn3-c2ccc(F)cc2)CC1` was tested. Which growth did it give?
A: Its growth is 96.8%.

Q: How did the growth turn out when `O=C(CN1CCN(C(=O)c2ccccc2)CC1)Nc1ccccc1SCc1ccccc1` was run?
A: Its growth is 87.3%.

Q: How did the growth turn out when `Clc1ccc2c(c1)C(N1CCNCC1)=Nc1ccccc1O2` was run?
A: The growth was 73.2%.

Q: `CCOC(=O)c1cc(C(=O)c2cc(OC)c(OC)c(OC)c2)n2ncc3ccccc3c12` was tested. Which growth did it give?
A: The growth was 78.5%.

Q: With `CC(=O)C1CCC2C3CC=C4CC(SC(=N)N)CCC4(C)C3CCC12C` (stereo not given) as the compound, how does the growth read?
A: The growth was 30.8%.

Q: `COc1cc2c(Nc3ccc(-c4ccc(N)cc4)cc3)ncnc2c(OC)c1OC` was tested. Which growth did it give?
A: Its growth is 41.2%.

Q: Which growth does the source give for `C#C[C@]1(O)CCC2C3CCc4cc(OC5CCCC5)ccc4C3CC[C@@]21C` (stereo not given in full) here?
A: The growth was 81.3%.

Q: Which growth does the source give for `Cc1cc(SC#N)cc(C(C)(C)C)c1O` here?
A: The growth was 99.9%.

Q: Which growth does the source give for `Cc1cc(CCNC=O)c(C)c2c1sc1ccccc12` here?
A: Its growth is 97.9%.

Q: `CO[C@H]1CC(O[C@@H]2/C(C)=C/C[C@@H]3C[C@@H](C[C@]4(C=C[C@H](C)[C@@H](C5CCCCC5)O4)O3)OC(=O)[C@@H]3C=C(C)[C@@H](O)[C@H]4OC/C(=C\C=C\[C@@H]2C)[C@]43O)O[C@@H](C)C1O[C@H]1C[C@H](OC)[C@@H](O)[C@H](C)O1` (stereo not given in full) was tested. Which growth did it give?
A: The growth was -25.9% (active).

Q: Which growth does the source give for `CCN(CC)c1ccc(/C=C2\SC(=O)C(Nc3nnc(-c4cccnc4SCc4ccccc4)o3)C2=O)cc1` (stereo not given) here?
A: The growth was 24.2%.

Q: Which growth does the source give for `O=C(N/N=C/c1ccc([N+](=O)[O-])cc1)c1ccccc1Nc1cccc(C(F)(F)F)c1` here?
A: The growth was 95.8%.

Q: For `CC(=O)[C@H]1CC[C@]2(C)[C@@H]1CC[C@@H]1[C@@]3(C)CC(CCC#N)(CCC#N)C(=O)C(C)(C)[C@@H]3CC[C@]12C`, which growth is on record?
A: The growth was 106%.

Q: For `Cc1cc(CSc2ccccc2C(=O)N2CC=C(c3ccccc3)CC2)on1`, which growth is on record?
A: Its growth is 111%.

Q: Which growth does the source give for `N#Cc1ccc(C(=O)CSc2nccc(Nc3ccc(C(=O)O)cc3)n2)cc1` here?
A: The growth was 106%.

Q: `COc1ccc2nc3cc(Cl)ccc3c(Nc3cc(CN4CCCC4)c(O)c(CN4CCCC4)c3)c2n1` was tested. Which growth did it give?
A: The growth was 10.5%.

Q: `O=C(N/N=C/c1ccc(Cl)cc1)c1ccc(Cc2n[nH]c(=O)c3cccnc23)cc1` was tested. Which growth did it give?
A: The growth was 100%.

Q: Which growth does the source give for `O=S(=O)(Oc1ccc(-c2ccc3sccc3c2)cc1)c1ccc(F)cc1` here?
A: The growth was 106%.

Q: How did the growth turn out when `CNC(=O)c1c(I)c(NC(C)=O)c(I)c(C(=O)O)c1I` was run?
A: The growth was 103%.

Q: Which growth does the source give for `C/C(=N\O)c1ccc(NC(=O)CSc2nnc(-c3ccccc3)n2-c2ccccc2)cc1` here?
A: The growth was 84.7%.

Q: With `COc1ccc(/C=C2/SC(=S)NC2=O)c(OC)c1OC` as the compound, how does the growth read?
A: Its growth is 91.5%.

Q: With `C[C@]12CC[C@@H]3c4ccc(O)cc4CC[C@H]3[C@@H]1CC[C@@H]2NS(=O)(=O)c1ccc(C(F)(F)F)cc1` as the compound, how does the growth read?
A: Its growth is 57%.

Q: How did the growth turn out when `NS(=O)(=O)c1ccc(Br)cc1` was run?
A: Its growth is 105%.

Q: How did the growth turn out when `CNS(=O)(=O)Oc1ccc(-c2ccc3occc3c2)cc1` was run?
A: The growth was 99.5%.

Q: `COc1cc(-c2nn(-c3cccc(NC(=O)CCN4CCN(c5ccccc5)CC4)c3)cc2-c2ccncc2)ccc1Cl` was tested. Which growth did it give?
A: Its growth is 22.6%.

Q: Which growth does the source give for `CCN(CC)CC(=O)N(CC)c1ccc(C)c(Cl)c1` here?
A: The growth was 94.4%.

Q: `Cc1cccc(N=Cc2ccccc2O)c1C` was tested. Which growth did it give?
A: Its growth is 98.2%.

Q: Which growth does the source give for `CCCCC1(O)CCCCC1` here?
A: The growth was 104%.

Q: Which growth does the source give for `COc1ccc(/C=C2\CCCC3=C2N=C2SC(C)=CN2C3c2ccc(OC)cc2)cc1` (stereo not given) here?
A: Its growth is 95.2%.

Q: `c1ccc(CSc2ncccc2-c2nnc(SCCN3CCOCC3)o2)cc1` was tested. Which growth did it give?
A: Its growth is 109%.

Q: With `C/C=C/C1=CN2C(=O)c3cc(OC4OC(C)C(NC)C(C)(O)C4O)c(C)c(O)c3N=C[C@@H]2C1` (stereo not given in full) as the compound, how does the growth read?
A: Its growth is 9.18% (active).

Q: With `C[C@]12CC[C@@H]3c4ccc(OS(=O)(=O)O)cc4CC[C@H]3[C@@H]1CC[C@@H]2NS(=O)(=O)c1ccc(-c2ccccc2)cc1` as the compound, how does the growth read?
A: Its growth is 67.6%.

Q: Which growth does the source give for `COc1ccc(/C(C#N)=C/c2ccccc2OC)cc1` here?
A: The growth was 53.5%.

Q: `COc1ccc(Cc2cnc(N)nc2N)cc1OC` was tested. Which growth did it give?
A: The growth was 96.2%.

Q: How did the growth turn out when `Cc1cc(CC(C)CC(C)(C)C)n(O)c(=O)c1` (stereo not given) (tested in a mixture with another compound) was run?
A: Its growth is 20%.

System: OVCAR-5 ovarian
Experiment: as above
Settings: 10 µM

Q: How did the growth turn out when `O=C(O)c1ccc(-n2cc(CNc3ccc(Cl)cc3)c(-c3ccccc3)n2)cc1` was run?
A: The growth was 103%.

Q: Which growth does the source give for `Cc1ccc(C(=O)C2C(=O)C3CCC2C3)cc1` (stereo not given) here?
A: The growth was 99%.

Q: With `COc1cc2c(Nc3ccc(S(N)(=O)=O)cc3)ncnc2c(OC)c1OC` as the compound, how does the growth read?
A: The growth was 105%.

Q: Which growth does the source give for `CN1CCN(CC(=O)Nc2cccc(-n3cc(-c4ccncc4)c(-c4ccc(Cl)c(O)c4)n3)c2)CC1` here?
A: Its growth is 68.2%.

Q: With `O=[N+]([O-])c1cccc(/C=N/NC(=S)NC23CC4CC(CC(C4)C2)C3)c1` as the compound, how does the growth read?
A: The growth was 101%.

Q: With `CN1CCN(c2cc3c(cc2F)c(=O)c(C(=O)O)cn3-c2ccc(F)cc2)CC1` as the compound, how does the growth read?
A: Its growth is 106%.

Q: `O=C(CN1CCN(C(=O)c2ccccc2)CC1)Nc1ccccc1SCc1ccccc1` was tested. Which growth did it give?
A: The growth was 96.4%.

Q: With `Clc1ccc2c(c1)C(N1CCNCC1)=Nc1ccccc1O2` as the compound, how does the growth read?
A: The growth was 69%.

Q: For `CCOC(=O)c1cc(C(=O)c2cc(OC)c(OC)c(OC)c2)n2ncc3ccccc3c12`, which growth is on record?
A: Its growth is 99.3%.

Q: `CC(=O)C1CCC2C3CC=C4CC(SC(=N)N)CCC4(C)C3CCC12C` (stereo not given) was tested. Which growth did it give?
A: Its growth is 80.4%.

Q: For `COc1cc2c(Nc3ccc(-c4ccc(N)cc4)cc3)ncnc2c(OC)c1OC`, which growth is on record?
A: The growth was 40.1%.

Q: For `C#C[C@]1(O)CCC2C3CCc4cc(OC5CCCC5)ccc4C3CC[C@@]21C` (stereo not given in full), which growth is on record?
A: The growth was 63.2%.

Q: Which growth does the source give for `Cc1cc(SC#N)cc(C(C)(C)C)c1O` here?
A: The growth was 88.4%.

Q: With `Cc1cc(CCNC=O)c(C)c2c1sc1ccccc12` as the compound, how does the growth read?
A: Its growth is 82.4%.

Q: With `CO[C@H]1CC(O[C@@H]2/C(C)=C/C[C@@H]3C[C@@H](C[C@]4(C=C[C@H](C)[C@@H](C5CCCCC5)O4)O3)OC(=O)[C@@H]3C=C(C)[C@@H](O)[C@H]4OC/C(=C\C=C\[C@@H]2C)[C@]43O)O[C@@H](C)C1O[C@H]1C[C@H](OC)[C@@H](O)[C@H](C)O1` (stereo not given in full) as the compound, how does the growth read?
A: The growth was -65.3% (active).

Q: Which growth does the source give for `CCN(CC)c1ccc(/C=C2\SC(=O)C(Nc3nnc(-c4cccnc4SCc4ccccc4)o3)C2=O)cc1` (stereo not given) here?
A: The growth was 41.4%.

Q: Which growth does the source give for `O=C(N/N=C/c1ccc([N+](=O)[O-])cc1)c1ccccc1Nc1cccc(C(F)(F)F)c1` here?
A: Its growth is 98.6%.

Q: With `CC(=O)[C@H]1CC[C@]2(C)[C@@H]1CC[C@@H]1[C@@]3(C)CC(CCC#N)(CCC#N)C(=O)C(C)(C)[C@@H]3CC[C@]12C` as the compound, how does the growth read?
A: The growth was 88.5%.

Q: With `Cc1cc(CSc2ccccc2C(=O)N2CC=C(c3ccccc3)CC2)on1` as the compound, how does the growth read?
A: The growth was 87.3%.

Q: `N#Cc1ccc(C(=O)CSc2nccc(Nc3ccc(C(=O)O)cc3)n2)cc1` was tested. Which growth did it give?
A: The growth was 102%.

Q: For `COc1ccc2nc3cc(Cl)ccc3c(Nc3cc(CN4CCCC4)c(O)c(CN4CCCC4)c3)c2n1`, which growth is on record?
A: The growth was 6.64% (active).

Q: For `O=C(N/N=C/c1ccc(Cl)cc1)c1ccc(Cc2n[nH]c(=O)c3cccnc23)cc1`, which growth is on record?
A: The growth was 99.7%.

Q: `O=S(=O)(Oc1ccc(-c2ccc3sccc3c2)cc1)c1ccc(F)cc1` was tested. Which growth did it give?
A: Its growth is 102%.

Q: How did the growth turn out when `CNC(=O)c1c(I)c(NC(C)=O)c(I)c(C(=O)O)c1I` was run?
A: The growth was 113%.

Q: Which growth does the source give for `C/C(=N\O)c1ccc(NC(=O)CSc2nnc(-c3ccccc3)n2-c2ccccc2)cc1` here?
A: The growth was 86.2%.

Q: `COc1ccc(/C=C2/SC(=S)NC2=O)c(OC)c1OC` was tested. Which growth did it give?
A: Its growth is 72.8%.

Q: `C[C@]12CC[C@@H]3c4ccc(O)cc4CC[C@H]3[C@@H]1CC[C@@H]2NS(=O)(=O)c1ccc(C(F)(F)F)cc1` was tested. Which growth did it give?
A: Its growth is 90.5%.

Q: How did the growth turn out when `NS(=O)(=O)c1ccc(Br)cc1` was run?
A: Its growth is 97.6%.

Q: `CNS(=O)(=O)Oc1ccc(-c2ccc3occc3c2)cc1` was tested. Which growth did it give?
A: The growth was 88.8%.

Q: `COc1cc(-c2nn(-c3cccc(NC(=O)CCN4CCN(c5ccccc5)CC4)c3)cc2-c2ccncc2)ccc1Cl` was tested. Which growth did it give?
A: Its growth is 47.5%.

Q: With `CCN(CC)CC(=O)N(CC)c1ccc(C)c(Cl)c1` as the compound, how does the growth read?
A: The growth was 104%.

Q: With `Cc1cccc(N=Cc2ccccc2O)c1C` as the compound, how does the growth read?
A: The growth was 108%.

Q: With `CCCCC1(O)CCCCC1` as the compound, how does the growth read?
A: Its growth is 112%.

Q: Which growth does the source give for `COc1ccc(/C=C2\CCCC3=C2N=C2SC(C)=CN2C3c2ccc(OC)cc2)cc1` (stereo not given) here?
A: Its growth is 105%.

Q: For `c1ccc(CSc2ncccc2-c2nnc(SCCN3CCOCC3)o2)cc1`, which growth is on record?
A: The growth was 119%.

Q: How did the growth turn out when `C/C=C/C1=CN2C(=O)c3cc(OC4OC(C)C(NC)C(C)(O)C4O)c(C)c(O)c3N=C[C@@H]2C1` (stereo not given in full) was run?
A: Its growth is -1.31% (active).

Q: With `C[C@]12CC[C@@H]3c4ccc(OS(=O)(=O)O)cc4CC[C@H]3[C@@H]1CC[C@@H]2NS(=O)(=O)c1ccc(-c2ccccc2)cc1` as the compound, how does the growth read?
A: Its growth is 113%.

Q: Which growth does the source give for `COc1ccc(/C(C#N)=C/c2ccccc2OC)cc1` here?
A: The growth was 55.5%.

Q: Which growth does the source give for `COc1ccc(Cc2cnc(N)nc2N)cc1OC` here?
A: The growth was 100%.

Q: With `Cc1cc(CC(C)CC(C)(C)C)n(O)c(=O)c1` (stereo not given) (tested in a mixture with another compound) as the compound, how does the growth read?
A: The growth was 41.4%.
